Records with an inconclusive call do not appear. Active and inactive are the calls of the source. Unless noted, the call rests on the fitted dose curve; in most records, active means well fitted curve in the direction sought with a large enough effect; inconclusive means small, poorly fitted or top-dose-only effect, or another doubt; inactive means no such curve, though single readings can be large; an effect the other way counts as inactive or inconclusive.
Assays:
[1] = AP1 Signaling Pathway (AID 357; active means well fitted curve in either direction with a large enough effect, not every such curve was filed as active;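 further: ME-180 reporter cells stimulated with EGF at its EC50 level; on the % scale 0 is the no-effect control and ±100 the full control effect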)
Method in brief: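 In this screen, ME-180 cells in Opti-MEM with 0.5% dialyzed FBS received EC50 EGF and compound titrations for 5 h. AP-1 reporter beta-lactamase was detected via CCF4 ratio, giving AC50 for positive and negative modulators.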

[2] = NFAT Signaling Pathway (AID 444; active means well fitted curve in either direction with a large enough effect, not every such curve was filed as active;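 further: carbachol stimulus at about its EC50 of 1 µM final; on the % scale 0 is the no-effect control and ±100 the full control effect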); details: Jurkat NFAT-bla M1, carbachol, beta-lactamase ratio, 5 h; at 17.2 µM (top of the series) unless noted
Method in brief: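 Jurkat cells carrying an NFAT-driven β-lactamase reporter and co-transfected muscarinic M1 receptor were treated with compound plus carbachol (1 uM final, an EC50 level) for 5 h at 37 °C. CCF4 loading followed for 1 h at RT; 460/530 nm ratio gave %activity.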

[3] = Stat Signaling Pathway (AID 446; active means well fitted curve in either direction with a large enough effect, not every such curve was filed as active;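 further: ME-180 cervical cancer cells given 40 pM IL-6 alongside compound; SIE-controlled beta-lactamase reporter measured as 460/530 nm FRET emission ratio; on the % scale 0 is the no-effect control and ±100 the full control effect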)
Method in brief: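 Overnight-plated ME-180 cells bearing a STAT Inducible Element beta-lactamase reporter; 5 h co-exposure to compound and 40 pM IL-6; values normalized to 300 pM IL-6 and 125 nM JAK inhibitor controls.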

[4] = target: Mitogen-activated protein kinase 10 (Mus musculus) (UniProt Q61831); experiment: JNK3 AlphaScreen Assay (AID 530; active means well fitted curve in either direction with a large enough effect, not every such curve was filed as active;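 further: kinase came from lysate of stimulated human HepG2 cells; signal reports phosphorylation of biotinylated GST-cJun 1-79 at Ser73 with 10 µM ATP; on the % scale 0 is the no-effect control and ±100 the full control effect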)
Method in brief: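 Biotinylated GST-cJun(1-79) served as substrate for JNK3 in HepG2 lysates stimulated with IL-1beta and TNF-alpha. ATP was 10 uM final, pH 7.6. Ser73 phosphorylation was quantified by AlphaScreen (680 nm excitation).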

[5] = target: 3',5'-cyclic-AMP phosphodiesterase 4B (Homo sapiens) (UniProt Q07343); experiment: qHTS Assay for Inhibitors of PDE-IV (AID 607; active means well fitted activation curve with a large enough effect in the main read-out, with a control signal flat, not every such curve was filed as active; further: % of control where 0% means no effect)
Method in brief: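 Live HEK293 cells with a modified cyclic nucleotide-gated (CNG) channel report intracellular cAMP via membrane-potential dye fluorescence (ex 535/em 590 nm). Endogenous PDE-IV was targeted. Compounds were tested at up to 22.9 uM final; RO 20-1724 100 uM served as control.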

[6] = target: Luciferin 4-monooxygenase (Photinus pyralis) (UniProt P08659); experiment: Biochemical firefly luciferase enzyme assay for NPC (AID 624030);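 further: purified P. pyralis luciferase at 10 nM with luciferin and ATP substrate; 0% = DMSO and -100% = full luciferase inhibition by PTC124 control; nearly all actives have a fitted effect of over 70% in size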
Method in brief: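 Counter-screen for direct inhibition of the luciferase enzyme by approved-drug library compounds, run at 10 nM enzyme in 50 mM Tris acetate (final). Luminescence was read within 5 min of enzyme-buffer addition and normalized to PTC124 versus DMSO (0%).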

[7] = S16 Schwann cell viability assay (CellTiter-Glo assay) (AID 624031);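 further: cellular ATP luminescence as a viability measure; plate controls were DMSO-treated cells for no effect and cell-free wells for full effect; nearly all actives have a fitted effect of over 70% in size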
Method in brief: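 Native S16 rat Schwann cells, 500-750 cells/well in DMEM with 10% FBS, dosed with compound after overnight culture and incubated 24h at 37 degree Celsius/5% CO2. Viability by CellTiter-Glo luminescence; % activity normalized to no-cell wells and DMSO-treated cells.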

[8] = S16 Schwann cell PMP22 intronic element firefly luciferase assay (AID 624032);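 further: plate controls were DMSO for no effect and PTC124 positive control mean for full effect; nearly all actives have a fitted effect of over 30% in size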
Method in brief: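 Rat S16 Schwann cells stably carrying a PMP22 intronic element-driven Fluc reporter were seeded overnight, then exposed to compounds for 24 h at 37 °C. Luminescence was normalized to PTC124 (positive control) and DMSO (0% activity).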

[9] = S16 Schwann cell PMP22 intronic element beta-lactamase assay (AID 624044; calls by dose curve;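 further: 0% = DMSO and -100% = potassium clavulanate positive control; nearly all actives have a fitted effect of over 15% in size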)
Method in brief: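 Beta-lactamase reporter under a PMP22 intronic regulatory element in stable S16 rat Schwann cells; 24 h compound exposure. 460 nm blue signal normalized between DMSO (0%) and potassium clavulanate, with 535 nm FRET tracking viability; curves classed by r2 and response.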

[10] = qHTS profiling for inhibitors of Plasmodium falciparum proliferation (AID 504749);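 further: 0% = DMSO vehicle and full inhibition = artemisinin control; nearly all actives have a fitted effect of over 60% in size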; details: P. falciparum in erythrocytes, SYBR Green DNA, 72 h, at 12.8 µM (top of the series)
Method in brief: (§1)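 Fluorescence of SYBR Green-bound parasite DNA, read at 485/535 nm, served as the growth measure. Infected erythrocytes were cultured with compound 72 h; artemisinin (0.29 uM) and DMSO wells defined the normalization range.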

[11] = tested on: 3D7; experiment: as above; details: P. falciparum in erythrocytes, SYBR Green DNA, 72 h; series mostly up to 12.8 µM
Method in brief: as §1

[12] = tested on: 7G8; experiment: as above; details: P. falciparum in erythrocytes, SYBR Green DNA, 72 h; series mostly up to 12.8 µM
Method in brief: as §1

[13] = tested on: AA1029; experiment: as above; details: P. falciparum in erythrocytes, SYBR Green DNA, 72 h; series mostly up to 12.8 µM
Method in brief: as §1

[14] = tested on: AS120; experiment: as above; details: P. falciparum in erythrocytes, SYBR Green DNA, 72 h; series mostly up to 12.8 µM
Method in brief: as §1

[15] = tested on: ATS189; experiment: as above; details: P. falciparum in erythrocytes, SYBR Green DNA, 72 h; series mostly up to 12.8 µM
Method in brief: as §1

[16] = tested on: ATS95; experiment: as above; details: P. falciparum in erythrocytes, SYBR Green DNA, 72 h; series mostly up to 12.8 µM
Method in brief: as §1

[17] = tested on: C2A; experiment: as above; details: P. falciparum in erythrocytes, SYBR Green DNA, 72 h; series mostly up to 12.8 µM
Method in brief: as §1

[18] = tested on: CP185; experiment: as above; details: P. falciparum in erythrocytes, SYBR Green DNA, 72 h; series mostly up to 12.8 µM
Method in brief: as §1

[19] = tested on: CP191; experiment: as above; details: P. falciparum in erythrocytes, SYBR Green DNA, 72 h; series mostly up to 12.8 µM
Method in brief: as §1

[20] = tested on: CP192; experiment: as above; details: P. falciparum in erythrocytes, SYBR Green DNA, 72 h; series mostly up to 12.8 µM
Method in brief: as §1

[21] = tested on: CP194; experiment: as above; details: P. falciparum in erythrocytes, SYBR Green DNA, 72 h; series mostly up to 12.8 µM
Method in brief: as §1

[22] = tested on: CP201; experiment: as above; details: P. falciparum in erythrocytes, SYBR Green DNA, 72 h; series mostly up to 12.8 µM
Method in brief: as §1

[23] = tested on: CP203; experiment: as above; details: P. falciparum in erythrocytes, SYBR Green DNA, 72 h; series mostly up to 12.8 µM
Method in brief: as §1

[24] = tested on: CP211; experiment: as above; details: P. falciparum in erythrocytes, SYBR Green DNA, 72 h; series mostly up to 12.8 µM
Method in brief: as §1

[25] = tested on: CP215; experiment: as above; details: P. falciparum in erythrocytes, SYBR Green DNA, 72 h; series mostly up to 12.8 µM
Method in brief: as §1

[26] = tested on: CP217; experiment: as above; details: P. falciparum in erythrocytes, SYBR Green DNA, 72 h; series mostly up to 12.8 µM
Method in brief: as §1

[27] = tested on: CP237; experiment: as above; details: P. falciparum in erythrocytes, SYBR Green DNA, 72 h; series mostly up to 12.8 µM
Method in brief: as §1

[28] = tested on: CP238; experiment: as above; details: P. falciparum in erythrocytes, SYBR Green DNA, 72 h; series mostly up to 12.8 µM
Method in brief: as §1

[29] = tested on: CP247; experiment: as above; details: P. falciparum in erythrocytes, SYBR Green DNA, 72 h; series mostly up to 12.8 µM
Method in brief: as §1

[30] = tested on: CP250; experiment: as above; details: P. falciparum in erythrocytes, SYBR Green DNA, 72 h; series mostly up to 12.8 µM
Method in brief: as §1

[31] = tested on: CP252; experiment: as above; details: P. falciparum in erythrocytes, SYBR Green DNA, 72 h; series mostly up to 12.8 µM
Method in brief: as §1

[32] = tested on: CP256; experiment: as above; details: P. falciparum in erythrocytes, SYBR Green DNA, 72 h; series mostly up to 12.8 µM
Method in brief: as §1

[33] = tested on: CP260; experiment: as above; details: P. falciparum in erythrocytes, SYBR Green DNA, 72 h; series mostly up to 12.8 µM
Method in brief: as §1

[34] = tested on: CP262; experiment: as above; details: P. falciparum in erythrocytes, SYBR Green DNA, 72 h; series mostly up to 12.8 µM
Method in brief: as §1

Chain of 3',5'-cyclic-AMP phosphodiesterase 4B (Homo sapiens) (Q07343 whole entry, looked up): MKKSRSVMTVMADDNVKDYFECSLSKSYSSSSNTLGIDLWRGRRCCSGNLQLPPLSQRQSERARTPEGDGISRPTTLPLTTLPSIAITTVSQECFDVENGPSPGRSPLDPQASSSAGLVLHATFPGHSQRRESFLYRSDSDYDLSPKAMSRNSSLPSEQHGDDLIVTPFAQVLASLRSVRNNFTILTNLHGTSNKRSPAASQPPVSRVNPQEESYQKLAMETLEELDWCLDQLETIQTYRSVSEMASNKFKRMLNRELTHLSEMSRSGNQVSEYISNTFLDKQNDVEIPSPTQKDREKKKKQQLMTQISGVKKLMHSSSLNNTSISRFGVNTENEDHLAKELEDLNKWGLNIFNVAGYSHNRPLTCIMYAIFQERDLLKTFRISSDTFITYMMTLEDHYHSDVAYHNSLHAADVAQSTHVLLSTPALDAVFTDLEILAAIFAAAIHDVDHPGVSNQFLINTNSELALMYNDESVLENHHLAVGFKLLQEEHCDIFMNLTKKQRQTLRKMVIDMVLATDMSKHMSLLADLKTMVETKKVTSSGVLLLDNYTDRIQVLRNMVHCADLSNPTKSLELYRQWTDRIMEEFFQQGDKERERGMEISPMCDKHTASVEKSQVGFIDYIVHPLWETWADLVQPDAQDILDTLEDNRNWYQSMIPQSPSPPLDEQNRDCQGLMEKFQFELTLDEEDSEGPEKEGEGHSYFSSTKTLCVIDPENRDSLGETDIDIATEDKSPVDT
Chain of Luciferin 4-monooxygenase (Photinus pyralis) (P08659 whole entry, looked up): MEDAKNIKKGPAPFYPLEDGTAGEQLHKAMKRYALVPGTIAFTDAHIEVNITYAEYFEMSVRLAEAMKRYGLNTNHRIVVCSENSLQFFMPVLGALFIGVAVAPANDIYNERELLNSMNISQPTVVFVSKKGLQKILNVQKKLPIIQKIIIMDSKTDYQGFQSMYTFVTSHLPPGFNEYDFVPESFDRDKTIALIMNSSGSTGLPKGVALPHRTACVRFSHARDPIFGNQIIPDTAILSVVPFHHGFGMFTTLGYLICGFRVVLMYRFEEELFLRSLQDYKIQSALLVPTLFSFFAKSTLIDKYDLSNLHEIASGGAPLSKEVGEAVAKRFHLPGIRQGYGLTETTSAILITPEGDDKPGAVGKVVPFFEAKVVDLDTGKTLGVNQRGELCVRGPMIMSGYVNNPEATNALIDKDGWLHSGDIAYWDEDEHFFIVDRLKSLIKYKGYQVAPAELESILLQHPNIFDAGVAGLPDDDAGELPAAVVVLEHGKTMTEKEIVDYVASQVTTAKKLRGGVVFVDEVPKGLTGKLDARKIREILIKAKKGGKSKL

NC[C@@H]1O[C@@H](O[C@H]2[C@H](O)[C@H](O[C@@H]3O[C@H](CO)[C@@H](O)[C@H](N)[C@@H]3O)[C@@H](N)C[C@H]2N)[C@H](N)C[C@@H]1O
inactive: outcome [1] | activity change, negative = inhibition [2] -7.92% | outcome [3] | Potency [4] | outcome [5] | Potency [6] | outcome [7] | Potency [8] | Potency [9] | activity, negative = inhibition ([10]; parasite line A) 9.72% | activity, negative = inhibition ([10]; parasite line B) 18.7% | Potency [11] | Potency [12] | Potency [13] | Potency [14] | Potency [15] | Potency [16] | Potency [17] | Potency [18] | Potency [19] | Potency [20] | Potency [21] | Potency [22] | Potency [23] | Potency [24] | Potency [25] | Potency [26] | Potency [27] | Potency [28] | Potency [29] | Potency [30] | Potency [31] | Potency [32] | Potency [33] | Potency [34]

— PubChem BioAssay (NCATS)
